Integrin act MD – activators of alpha7 integrin expression for muscular dystrophy; alpha7betagal myoblasts, beta-gal FDG fluorescence, 48 h; Potency, µM (series often up to 38.3 µM), for inactives: at the top dose activation, usual class: activators; 0.064% of 350,000 active;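 further: 100% = response of the positive control SU9516; nearly all actives have a fitted effect of over 60% in size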
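Alpha7betagal+/- myoblasts (passage 13) were plated 16-24 hr, then exposed to compounds (1:260 dilution of DMSO stock) for 48 hours at 37C. After MPER lysis, β-galactosidase reporter activity was read as FDG fluorescence (ex 480/em 540) after 30 minutes.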
ClpP mod – qHTS Assay for Activators of ClpP. ATP-dependent Clp protease proteolytic subunit (Bacillus subtilis (strain 168)), P80244. purified B. subtilis ClpP, FRET peptide cleavage, 20 min. Potency, µM (highest dose often 57.5 µM), inactives show at the highest dose activity change, negative = active. 1.9% of 340,000 active. AID 651965, 2013; active means well fitted falling curve with a large enough effect; inconclusive means small, poorly fitted or top-dose-only effect; inactive means no such curve, though single readings can be large or run the other way; further: the source files actives as falling curves though it sought activators and does not explain the sign; nearly all actives have a fitted effect of over 65% in size
Target sequence (P80244 whole entry, looked up): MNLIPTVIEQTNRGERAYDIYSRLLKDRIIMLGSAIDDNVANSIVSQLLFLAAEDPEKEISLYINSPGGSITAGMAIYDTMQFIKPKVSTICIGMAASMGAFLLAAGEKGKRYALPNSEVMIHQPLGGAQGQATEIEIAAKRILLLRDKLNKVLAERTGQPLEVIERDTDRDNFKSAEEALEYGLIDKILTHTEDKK
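Buffer: 100 mM Tris/HCl pH8, 100 mM KCl, 0.05% low protease BSA, 2.5% glycerol, 0.01% Tween-20. ClpP 10 microg/mL final; 20 min RT; delta FRET normalized to ADEP and DMSO controls.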
Eya2 inh – Eya2 (human) phosphatase inhibition. O00167. recombinant Eya2, OMFP fluorescence dephosphorylation (OMFP is methylfluorescein phosphate). Potency, µM (series often up to 76.9 µM), without a hit: at the highest dose activity, negative = inhibition, usual class: inhibitors. 0.006% of 330,000 active. AID 488837; further: on the % scale 0 is the no-effect control and ±100 the full control effect
Target sequence (O00167 whole entry, looked up): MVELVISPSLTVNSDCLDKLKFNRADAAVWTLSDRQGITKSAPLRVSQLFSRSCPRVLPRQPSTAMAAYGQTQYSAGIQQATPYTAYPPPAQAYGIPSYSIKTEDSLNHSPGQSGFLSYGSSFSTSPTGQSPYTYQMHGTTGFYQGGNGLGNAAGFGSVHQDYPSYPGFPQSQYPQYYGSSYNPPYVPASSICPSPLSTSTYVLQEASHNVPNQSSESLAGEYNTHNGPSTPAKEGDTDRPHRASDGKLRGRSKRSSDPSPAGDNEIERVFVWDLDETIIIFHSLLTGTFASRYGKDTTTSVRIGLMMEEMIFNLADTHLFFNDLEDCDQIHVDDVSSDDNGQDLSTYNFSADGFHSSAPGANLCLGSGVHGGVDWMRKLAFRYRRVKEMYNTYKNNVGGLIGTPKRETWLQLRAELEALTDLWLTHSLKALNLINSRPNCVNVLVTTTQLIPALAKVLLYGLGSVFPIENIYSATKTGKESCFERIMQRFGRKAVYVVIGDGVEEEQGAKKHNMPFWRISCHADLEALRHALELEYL
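Eya2 protein (added as 0.2 uM solution) was preincubated with compound for 10 min at ambient temperature in 50 mM HEPES pH 7.5, 50 mM NaCl, 5 uM MgCl2, 0.05% BSA, 1 mM DTT. OMFP (added at 50 uM) then reacted 10 min; fluorescence read at 485/525 nm.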
MmCpn inh – M. maripaludis TRiC chaperonin inhibition; 0.031% of 330,000 active; Potency, µM (highest dose often 76.9 µM), for the others: at the highest dose activity, negative = inhibition, actives largely listed as inhibitors; purified Mm-Cpn ATPase, ADP Transcreener TR-FRET; further: on the % scale 0 is the no-effect control and ±100 the full control effect; nearly all actives have a fitted effect of over 80% in size
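ATPase turnover read by TR-FRET ADP competition (Eu cryptate antibody/ADP-d2, 665/590 nm): 10uM ATP final, 25nM Mm-CPN final, 30 min 37degC after 10-min compound preincubation, pH 7.4 Tris/KCl/MgCl2/DTT buffer.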
p53 reactivation – restores transcriptional activity of mutant p53; H1299 p53-A138V BP100-luciferase reporter, luminescence, 24 h; AID 504706; Potency, µM (titrated, usually from 92.2 µM), for the others: at the top dose activity change, positive = activation, most hits filed as activators; 0.063% of 320,000 active; further: % of control where 0% means no effect; nearly all actives have a fitted effect of over 45% in size
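p53-null H1299 cells stably carrying temperature-sensitive p53-A138V and a BP100-luciferase reporter were pinned with compounds (4-point, 1:5 series) and held 24 hrs at 37 deg C. Luminescence was read 10 min after detection reagent.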
USP2a inh – blocks human ubiquitin-specific protease USP2a; O75604; USP2 core, Ub-CHOP2 coupled fluorogenic reporter, 485/531; Potency, µM (top dose mostly 38.3 µM), inactives show top-dose activity change, negative = inhibition, actives largely listed as inhibitors; 0.01% of 330,000 active; AID 463254;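 further: plate controls were DMSO wells for no effect and full inhibition by NEM control for full effect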
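Cell-free coupled assay: 10nM USP2 core preincubated 30min RT with compound in Tris-HCl pH 8.0/CaCl2/CHAPS buffer, then 25nM Ub-CHOP2 and 25nM reporter substrate; fluorescence (Ex 485/Em 531) read after 60min RT, normalized to NEM inhibition, concentration-response curves fitted.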
The depositor's hits bear a star; ? = inconclusive; . = not tested or not shown; [ ] = remark or other dose. Shown is part of a subset that was picked to be rich in hits. Unless noted, the call rests on the fitted dose curve; in most records, active means well fitted curve in the direction sought with a large enough effect; inconclusive means small, poorly fitted or top-dose-only effect, or another doubt; inactive means no such curve, though single readings can be large; an effect the other way counts as inactive or inconclusive. Potency means the concentration at half of the fitted maximal effect.

SMILES | Integrin act MD | ClpP mod | Eya2 inh | MmCpn inh | p53 reactivation | USP2a inh
CNc1oc(-c2cccc3ccccc23)nc1C#N | 14% | 16µM* | -6% | -3% | 14% | -2%
Cc1ccc(S(=O)(=O)N2CCN(C(=O)COC(=O)C3CCC3)CC2)c(C)c1 | 0% | 25µM* | 14% | 0% | 1% | 2%
CC(=O)Nc1ccc(NC(=O)COC(=O)c2ccccc2OCc2cccc(Br)c2)cc1 | . | -4% | . | . | . | .
Cc1cc(OCC(=O)OCC(=O)NCc2ccc3c(c2)OCO3)ccc1Cl | -2% | -1% | 7% | 0% | 0% | 0%
Cc1[nH]c2ccccc2c1-c1nc2ccccc2[nH]1 | -37% | 16µM* | -2% | -1% | 22% | 2%
COc1ccc(-c2cc(C(F)(F)F)nc(SCC(=O)NCc3cccs3)n2)cc1 | -10% | 35µM* | 4% | -6% | 5% | 0%
COc1ccc(N2CCN(C(CNC(=O)c3cccs3)c3ccco3)CC2)cc1 (centres undefined) | 8% | 16µM* | 11% | 0% | 7% | 0%
CC(=O)c1ccc(NC(=O)Cn2c(=O)c3cccn3c3ccccc32)cc1 | . | -4% | . | . | . | .
O=c1[nH]c(=O)n([C@H]2C[C@@H](O)[C@@H](CO)O2)cc1C=CBr | . | . | -5% | . | . | .
C=CCn1cc(/C=N/Nc2nc3ccccc3[nH]2)c2ccccc21 | -24% | -1% | 2% | 0% | 32µM* | 1%
O=C(C[n+]1cccc(Cl)c1)c1ccc(F)cc1 | . | -2% | . | . | . | .
COc1ccccc1C(=O)NC(=O)CSc1nc(C)cs1 | 30% | 28µM* | 0% | 0% | 8% | 1%
Cn1ncc(S(=O)(=O)Cc2ccccc2)c(Br)c1=O | . | . | 9% | . | . | .
COc1ccc(-c2nc(CSCC(=O)NCCC(C)C)c(C)o2)cc1OC | . | 28µM* | . | . | . | .
CCn1c(CNC(=O)c2ccc(OC)cc2)nnc1SCC(=O)Nc1ccc(C)cc1 | . | -5% | . | . | . | .
CN(c1ccccc1)S(=O)(=O)c1ccc(NC(=O)c2ccc(-c3ccccc3)cc2)cc1 | -40% | 25µM* | -8% | -22% | 4% | -1%
Nc1nc(NCc2ccc(F)cc2)c2[nH]cnc2n1 | . | 0% | . | . | . | .
Fc1ccc(CNc2ncnc3c2cnn3-c2ccccc2)cc1 | -22% | 35µM* | . | . | . | .
CCc1cccc(CC)c1NC(=O)C(Cc1ccccc1)NS(=O)(=O)c1cccc2nsnc12 (centres undefined) | . | -7% | . | . | . | .
C=C(C)c1cccc(C(C)(C)NC(=O)N2CCN(c3ccc(OC)cc3)CC2)c1 | -9% | 32µM* | -2% | 0% | 1% | -4%
CS(=O)(=O)c1ccc(Cl)c(NC(=O)CSc2nncn2-c2ccccc2)c1 | 13µM* | . | -10% | 2% | -1% | 2%
COc1ccccc1NC(=S)NCc1cccs1 | 43% | 13µM* | 3% | 0% | 8% | 2%
CCCCCCCOc1ccc(CC(=O)NO)cc1 | . | -5% | . | . | . | .
NS(=O)(=O)c1cccc(NC(=O)COC(=O)CCSc2ccccc2)c1 | 9% | 16µM* | -9% | 0% | 0% | -1%
CC12CCC(=O)N1C(C(=O)Nc1cccc(S(=O)(=O)N3CCCCCC3)c1)CS2 (centres undefined) | -21% | 28µM* | -26% | 1% | -7% | 1%
SMILES | Integrin act MD | ClpP mod | Eya2 inh | MmCpn inh | p53 reactivation | USP2a inh
COCCOC(=O)c1cc(C(=O)c2cc(F)ccc2O)coc1=N | -16% | 16µM* | -5% | -10% | 5% | 4%
NCc1cn(Cc2ccccc2)nc1-c1ccccc1 | . | -2% | . | . | . | .
CCOc1ccc(/C=C/c2nc(C#N)c(NC(C)c3ccccc3)o2)cc1 (centres undefined) | . | 4% | . | . | . | .
Cc1ccc(C)c(C(=O)C[n+]2cccc(Br)c2)c1 | . | 0% | . | . | . | .
COc1ccc(Cn2c(SCc3ccc(C(=O)NCc4cccs4)cc3)nc3cccnc32)cc1 | . | 28µM* | . | . | . | .
NS(=O)(=O)c1ccc(CCNC(=O)C2CCN(S(=O)(=O)c3ccccc3)CC2)cc1 | ? | 28µM* | 1% | -1% | -1% | 0%
Cc1ccc(-c2nn(-c3ccc(F)cc3F)c3c2cnc2c(F)cccc23)cc1 | . | -9% | . | . | . | .
COc1ccc(/C=C(\NC(=O)c2ccccc2)C(=O)N2CCN(C)CC2)cc1OC | 12% | . | 4% | 0% | 0% | 5%
CCOc1ccccc1NC(=O)c1nc(SCc2ccccc2F)ncc1Cl | . | 1% | . | . | . | .
S=c1nc[nH]c2n[nH]nc12 | . | -2% | . | . | . | .
COCCn1c(=O)[nH]c2cc(C(=O)NCCN3CCN(c4ccccc4F)CC3)ccc2c1=O | 3% | ? | 15% | 0% | -5% | 3%
O=C(COc1ccccc1)Nc1ccc(-c2ccc(N3CCOCC3)nn2)cc1 | 7% | 16µM* | -7% | -8% | 28% | 3%
O=C(c1ccccc1)c1cccc(NC(=O)c2ccc(Br)o2)c1 | -33% | -4% | 15% | 2% | 11% | -1%
Cc1ccc(SC[C@H](Cc2ccccc2)N2CC[C@@H](C(C)(C)C)CCC2=O)cc1 | . | -4% | . | . | . | .
Nc1ccc(-n2c(N)c(C(=O)NCc3ccc4c(c3)OCO4)c3nc4ccccc4nc32)cc1 | 22% | -16% | . | . | . | .
CCOC(=O)N1CCc2c(sc3c2C(=O)NC(c2ccccc2)N3)C1 (centres undefined) | -21% | 28µM* | 0% | -4% | 4% | 1%
COc1ccc(CN2CC[C@H]3C=CC[C@@H](C(=O)Nc4nccs4)[C@H]3C2=O)cc1OC | . | 1% | . | . | . | .
CNC(=O)c1cc2ccc(OC)cc2oc1=O | 6% | 84% | -1% | -3% | -16% | 1%
COc1cc2c(c(O)c1OC)-c1c(cc(OC)c(OC)c1OC)C[C@@H](C)[C@@H](C)C2 | 8% | 1% | -3% | 0% | -1% | 0%
CCN1C(=O)C(CC(=O)Nc2ccc(OC)cc2)N(CCc2ccc(F)cc2)C1=S (centres undefined) | 7% | 11µM* | -15% | 1% | 7% | 6%
CCN(CC)c1ccc(-c2nc(-c3ccco3)no2)cc1[N+](=O)[O-] | . | -2% | . | . | . | .
COc1cccc(OC)c1C(=O)Nc1ccc(-c2nc3ncccc3o2)cc1 | . | 28µM* | . | . | . | .
O=C(NCC(=O)N1CCN(c2ncccn2)CC1)c1ccc(F)cc1 | 0% | 14µM* | 3% | 2% | ? | 4%
NS(=O)(=O)c1ccc(NC(=S)NC(=O)c2ccco2)cc1 | 1% | 10µM* | 7% | ? | 0% | -2%
